Source: PubChem BioAssay (Tox21)
Results filed as inconclusive are left out. Values without a mark were called inactive. Calls of active or inactive are those of the source. The call rests on the fitted dose curve; in most records, active means well fitted cell-killing curve with a large enough effect in the repeat runs; inconclusive means weak or mixed curves; inactive means flat fitted curve, though single readings scatter.

Test: qHTS assay to identify small molecule antagonists of the estrogen related receptor (ERR) signaling pathway - cell viability counter screen (AID 1224818)
Conditions: ERR reporter cell line viability counter screen; series mostly up to 46.1 µM; viability change, negative = cytotoxic: at the top concentration
Description: National Center for Advancing Translational Sciences [NCATS]
NIH Chemical Genomics Center [NCGC]
U.S. Environmental Protection Agency [EPA]
National Institutes of Environmental Health Sciences [NIEHS]
National Toxicology Program [NTP]
U.S. Food and Drug Administration [FDA]
Estrogen related receptors (ERRs), the first orphan nuclear receptors discovered, play an important role in the control of cellular energy metabolism. ERRs are required for high-energy production in response to the environmental challenges. ERR-alpha was also identified as an adverse marker for breast cancer progression; ERR-alpha-positive tumors have a poor prognosis. To screen and to identify environmental compounds that perturb the ERR signaling pathways could provide valuable information for potential therapeutic or preventive measures in the treatment of metabolic disease. To differentiate true ERR antagonists or agonist from cytotoxic substances, the assay is multiplexed with cell viability assay.
Tox21 Assay Protocol Summary:
The ERR cells were dispensed at 2,000 cells/5 ul/well in 1536-well white plates using a Multidrop dispenser. After the assay plates were incubated at a 37 C/5% CO2 incubator for 6 hours, 23 nL of compounds dissolved in DMSO, positive and negative controls or DMSO only was transferred to the assay plate by a pin tool. The plates were incubated at 37 C for 17.5 hours. 1 ul/well of CellTiter-Fluor reagent was added into the assay plates using a Flying Reagent Dispenser. After 30 min incubation at 37 C/5% CO2, the fluorescence intensity in the plates was measured using a ViewLux plate reader.
On the % scale 0 is the no-effect control and ±100 the full control effect.

Row | Structure (SMILES) | viability change, negative = cytotoxic | outcome
1 | O=c1[nH]oc2c1CCNC2 | 9.79% | –
2 | NCC1(CC(=O)O)CCCCC1 | 14.8% | –
3 | CC[C@@H](CO)NC(=O)[C@@H]1C=C2c3cccc4c3c(cn4C)C[C@H]2N(C)C1 | 6.85% | –
4 | CCOC(=O)CC(SP(=S)(OC)OC)C(=O)OCC (stereo unspecified) | -1.19% [at 92.2 µM] | –
5 | Cn1c(CCCC(=O)O)nc2cc(N(CCCl)CCCl)ccc21 | 11.5% | –
6 | C=C(C)[C@H]1CN[C@H](C(=O)O)[C@H]1CC(=O)O | 11% | –
7 | CCCN1CCC[C@@H]2Cc3[nH]ncc3C[C@H]21 | – | inactive
8 | NNC(N)=O | 6.45% | –
9 | CC[C@@H](CO)NC(=O)[C@@H]1C=C2c3cccc4[nH]cc(c34)C[C@H]2N(C)C1 | 5.82% | –
10 | CCCN1CCC[C@@H]2Cc3nc(N)ncc3C[C@H]21 | 0.226% | –
11 | Cc1ccc(S(=O)(=O)N[C@@H](CCCCN)C(=O)CCl)cc1 | -2.66% | –
